Potency and affinity values are given separately.
Assays:
Staphylococcus aureus = conditions: Concentration 32 ug.mL-1; ASSAY_TEST Inhibition of Bacterial Growth; detection method Absorption (OD600); MEDIA CAMHB; plate type 384well; NBS; CORNING #3640; time 18 hr
Escherichia coli = conditions: Concentration 32 ug.mL-1; ASSAY_TEST Inhibition of Bacterial Growth; detection method Absorption (OD600); MEDIA CAMHB; plate type 384well; NBS; CORNING #3640; time 18 hr

Row | SMILES | Inhibition (Staphylococcus aureus) [%] | Inhibition (Escherichia coli) [%]
1 | CC(=O)O[C@H]1C[C@@]2(C)C(C[C@@H](O)C3[C@@]4(C)CC[C@@H](OC(=O)CO[N+](=O)[O-])[C@@H](C)C4CC[C@@]32C)/C1=C(\CCC=C(C)C)C(=O)OCc1ccccc1 (some centres not stated) | 5.41 | 4.14
2 | CC(=O)O[C@H]1C[C@@]2(C)C(C[C@@H](O)C3[C@@]4(C)CC[C@@H](O)[C@@H](C)C4CC[C@@]32C)/C1=C(\CCC=C(C)C)C(=O)Oc1ccc(CCO[N+](=O)[O-])cc1 (some centres not stated) | 23.19 | -3.14
3 | CC(=O)O[C@H]1C[C@@]2(C)C(C[C@@H](O)C3[C@@]4(C)CC[C@@H](OC(=O)C(N)CC(C)C)[C@@H](C)C4CC[C@@]32C)/C1=C(\CCC=C(C)C)C(=O)OCc1ccccc1 (some centres not stated) | -0.87 | -4.43
4 | CC(=O)O[C@H]1C[C@@]2(C)C(CC(=O)C3[C@@]4(C)CC[C@@H](OC(=O)CCCCO[N+](=O)[O-])[C@@H](C)C4CC[C@@]32C)/C1=C(\CCC=C(C)C)C(=O)OCc1ccccc1 (some centres not stated) | 9.81 | -0.69
5 | CC(=O)O[C@H]1C[C@@]2(C)C(CC(=O)C3[C@@]4(C)CCC(=O)[C@@H](C)C4CC[C@@]32C)/C1=C(\CCC=C(C)C)C(=O)OCc1ccccc1 (some centres not stated) | 29.92 | -4.11
6 | CC(=O)O[C@H]1C[C@@]2(C)C(C[C@@H](O)C3[C@@]4(C)CC[C@@H](OC(=O)C(N)C(C)C)[C@@H](C)C4CC[C@@]32C)/C1=C(\CCC=C(C)C)C(=O)OCc1ccccc1 (some centres not stated) | -9.9 | -10.45

Source: ChEMBL document CHEMBL4513152, “CO-ADD screening of Yantai University (China) compounds”
